# Laboratory results published in the supplement of paper PMC7156485.
# Values without a mark were called inactive.
# Tested on: TDF
# Test: H1.0 immunofluorescence intensity relative to DMSO (% of DMSO); higher = stronger H1.0 induction, active = 120 or more
# Conditions: concentration: 10 µM; 24 h
# Summary of the method: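 Cells were seeded at 800 per well in 384-well plates with RPMI containing 10% FBS; both HCC1569 and TDF lines were used. Compounds were added at 10 µM for 24 h at 37 °C, in triplicate, before fixation in 3.7% formaldehyde and staining with a rabbit anti-H1.0 antibody, an AlexaFluor 647 secondary and DAPI. H1.0 nuclear intensity or cell number is reported as percent of the plate control using the median of replicates, and HCC1569 values were smoothed for positional effects.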
# 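Also: TDF is a line of transformed human dermal fibroblasts of mesenchymal origin.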
row,SMILES,H1.0 immunofluorescence intensity
1,N[C@H](C(=O)O)c1cccc(O)c1 [(S)-3-Hydroxyphenylglycine],102
2,CCCCCCCCC=CCC=CCC=CCCCC(=O)NCCO [Mead ethanolamide],108
3,O=C(O)Cc1sc(-c2ccccc2)nc1-c1ccc(Cl)cc1 [Fentiazac],89.6
4,CN1CCN(CC(=O)N2c3ccccc3C(=O)Nc3cccnc32)CC1.Cl.Cl [Pirenzepine.2HCl],90.5
5,CC(CCc1ccc(O)cc1)NCCc1ccc(O)c(O)c1.Cl (configuration not stated) [Dobutamine.HCl],83.4
6,Br.Br.NC(N)=NCCSSCCN=C(N)N [Guanidinoethyl disulfide dihydrobromide],96.5
7,CN(C)CCCOC1C(C(O)CO)OC2OC(C)(C)OC21.Cl (configuration not stated) [Amiprilose hydrochloride],82.4
8,Cc1cccc(Nc2ccccc2C(=O)O)c1C [Mefenamic acid],104
9,CCn1nc(C(=O)O)c(=O)c2cc3c(cc21)OCO3 [Cinoxacin],95.7
10,CN1C(=O)CC(C(=O)O)C1c1cccnc1 (stereo not drawn) [Trans-4-Cotininecarboxylic acid],93.3
11,"COC(=O)C1C2CC3c4[nH]c5cc(OC)ccc5c4CCN3CC2CC(OC(=O)c2cc(OC)c(OC)c(OC)c2)C1OC (single isomer, unassigned; (-)) [(-)-Isoreserpine]",102
12,CC12C=Cc3occc3C1CCC13CC(=O)C(CCC12)C3 (configuration not stated) [16-Oxokahweol],91.4
13,"CCCCCC=CCC=CCC=CCC=CCCCCCC(=O)O [7(Z), 10(Z), 13(Z), 16(Z)-Ocosatetraenoic Acid]",89.2
14,O=C(Nc1nc2ccccc2n1CCN1CCOCC1)c1cccc([N+](=O)[O-])c1 [IRAK-1/4 Inhibitor],91.2
15,O=c1cc(-c2ccc(O)cc2)oc2cc(OC3OC(CO)C(O)C(O)C3O)c(C3OC(CO)C(O)C(O)C3O)c(O)c12 (configuration not stated) [Saponarin],108
16,COc1ccc(COc2ccc(Cc3cnc(N)nc3N)cc2OC)cc1 [cFMS Receptor Tyrosine Kinase Inhibitor],98.1

row,SMILES,H1.0 immunofluorescence intensity
1,Cl.Cl.O=C(O)COCCN1CCN(C(c2ccccc2)c2ccc(Cl)cc2)CC1 (configuration not stated) [Cetirizine 2HCl],94.3
2,O=C(O)CN(CCOCCOCCN(CC(=O)O)CC(=O)O)CC(=O)O,90.3
3,CN1CCN(C2Cc3ccccc3Sc3ccc(Cl)cc32)CC1.O=C(O)C=CC(=O)O (configuration not stated) [Clorotepine maleate],106
4,Cl.c1ccc(-n2c(C3=NCCN3)cc3ccccc32)cc1,105
5,CCCCCC(O)C=CC1C(O)CC(O)C1CC=CCCCC(=O)O (racemic),88.4
6,CCCN(CCC)C(=O)C(CCC(=O)O)NC(=O)c1ccccc1 (configuration not stated) [Proglumide],88.6
7,CC(C)NCC(O)COc1ccc(CCOCC2CC2)cc1.Cl (configuration not stated) [Betaxolol hydrochloride],95.4
8,"O.c1cnc2c(c1)ccc1cccnc12 [1,10-Phenanthroline monohydrate]",108
9,COc1cc(Cc2cnc(N)nc2N)cc(OC)c1OC [Trimethoprim],106
10,CC(C)=CCC(O)C1=CC(=O)c2c(O)ccc(O)c2C1=O (configuration not stated) [Shikonin],119
11,CCCCCCCCC=CCCCCCCCC(=O)O [9(E)-Octadecenoic acid],94.9
12,CCOC(=O)c1cnc2c(cnn2CC)c1NN=C(C)C.Cl [Etazolate hydrochloride],86.8
13,COc1cc(C2CC(=O)c3c(O)cc(O)cc3O2)ccc1O (configuration not stated) [Homoeriodictyol],99
14,NC(N)=NC(N)=Nc1ccccc1 [1-Phenylbiguanide],89.2
15,COc1cc(NS(C)(=O)=O)ccc1Nc1c2ccccc2nc2ccccc12.Cl [Amsacrine hydrochloride],152 (active)
16,CCCCCC(O)C=CC1OC(O)CC(O)C1CC=CCCCC(=O)O (configuration not stated) [Thromboxane B2],102
